Screening data (PubChem BioAssay)
LmPK inhibitor: LmPK (Leishmania mexicana) enzyme inhibition; Q27686; Potency, µM (doses to about 57.5 µM), inactives show top-dose activity change, negative = inhibition, hits mostly inhibitors; 0.37% of 290,000 active; purified LmPK, Kinase-Glo ATP luminescence, 1 h; note: potency is the fitted concentration of half-maximal effect; % is set by controls: 0 for no effect and ±100 for the full control effect
Target sequence (Q27686 whole entry, looked up): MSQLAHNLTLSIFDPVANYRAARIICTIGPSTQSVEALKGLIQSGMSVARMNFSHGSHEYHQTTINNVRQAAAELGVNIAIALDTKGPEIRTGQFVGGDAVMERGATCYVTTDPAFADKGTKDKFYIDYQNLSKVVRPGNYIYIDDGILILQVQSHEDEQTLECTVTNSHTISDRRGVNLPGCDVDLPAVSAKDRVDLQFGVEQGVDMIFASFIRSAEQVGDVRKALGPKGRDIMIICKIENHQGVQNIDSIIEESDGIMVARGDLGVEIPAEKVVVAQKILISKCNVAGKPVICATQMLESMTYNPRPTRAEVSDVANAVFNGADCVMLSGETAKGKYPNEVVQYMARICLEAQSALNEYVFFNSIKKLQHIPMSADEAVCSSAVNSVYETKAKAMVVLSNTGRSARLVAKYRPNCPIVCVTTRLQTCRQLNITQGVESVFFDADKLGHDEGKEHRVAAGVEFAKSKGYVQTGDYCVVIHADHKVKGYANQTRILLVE
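Purified LmPK (0.1 nM) with 0.5 mM PEP and 0.1 mM ADP in imidazole buffer pH 7.2 with MgCl2/KCl, 1 h at room temperature. ATP formed was read by luciferase luminescence and normalized to no-enzyme and uninhibited controls.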
Shiga inhibitor: blocks Shiga toxin action in Vero cells; Vero cells, Shiga toxin protein synthesis inhibition reporter; inhibition, % at 38.7 µM; 9.2% of 290,000 active; AID 2315; in the data active = inhibition mostly above about 28%, no sharp cut-off; inactive = mostly below about 43%; note: 0% is about no effect
Pf growth 48h: P. falciparum growth inhibition at 48 hours (one generation) | 5.9% of 310,000 active | P. falciparum luciferase growth in erythrocytes, 48 h | Potency, µM (doses to about 28.7 µM), without a hit: at the top dose activity change, negative = inhibition, most hits filed as inhibitors; note: potency is the fitted concentration of half-maximal effect; % is set by controls: 0 for no effect and ±100 for the full control effect
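In quantitative HTS format, infected erythrocytes bearing luciferase-reporter parasites were treated for a single generation at 37 C. Luminescence after adding detection reagent served as the growth measure.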
Pf growth 96h: P. falciparum growth inhibition at 96 hours | P. falciparum luciferase reporter growth, 96 h | Potency, µM (titrated, usually from 28.7 µM), inactives show at the highest dose activity change, negative = inhibition, most hits filed as inhibitors | 6.9% of 320,000 active | AID 504834; note: potency is the fitted concentration of half-maximal effect; % is set by controls: 0 for no effect and ±100 for the full control effect
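Compounds incubated with erythrocytes infected by luciferase-expressing P. falciparum (2% hematocrit, 0.05% parasitemia final) for 96 hours, 37 C in 5% CO2. Growth inhibition scored as decreased luciferase luminescence.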
Cycloheximide cs: counter-screen hit for Shiga toxin inhibitors, cycloheximide | 12% of 300,000 active | AID 2314 | cell reporter, cycloheximide protein synthesis inhibition counterscreen | max response, %; in the data active = max response mostly above about 13%, no sharp cut-off; inactive = mostly below about 14%; note: read at 38.3 µM for the half of the compounds with a filed dose; 0% is about no effect
Numbers without * were called inactive; ? = inconclusive; . = not tested or not shown; [ ] = dose if it differs, or a comment. Sampled rows, rich in hits. Any-hit rate of the full collection: about 22%. Unless noted, calls come from the whole dose curve; as a rule, active = well fitted inhibition curve with a large enough effect; inconclusive = small, poorly fitted or top-dose-only effect, or another doubt; inactive = no such curve, though single readings can be large or run the other way.

SMILES	LmPK inhibitor	Shiga inhibitor	Pf growth 48h	Pf growth 96h	Cycloheximide cs
CCOC(=O)C1CCCN(C(=O)c2cc(-c3ccc(C)cc3)on2)C1 (configuration not stated)	-1%	113*	83%	-96%	58*
Cc1cc(=O)oc2cc(Nc3ccccc3)ccc12	-1%	55*	113%	18%	60*
CCc1ccc(N2CC(C(=O)OCc3nc4ccsc4c(=O)[nH]3)CC2=O)cc1 (configuration not stated)	.	.	6%	37%	.
Cc1cc(C)cc(OCC(=O)N/N=C/c2ccc([N+](=O)[O-])o2)c1	5%	32	9.3µM*	31%	24
COCCn1nnnc1C(C(C)C)N1CCOCC1 (configuration not stated)	-4%	1	-1%	8.3µM*	0
COc1ccc(NC(=O)COC(=O)/C=C/C(=O)OCC(=O)Nc2ccc(OC)c(Cl)c2)cc1Cl	1%	10	23%	1%	6
Cc1ccc(NC(=O)COc2coc(CN3CCN(c4ccccc4)CC3)cc2=O)cc1	.	.	?	4.7µM*	.
Cc1ccc(NC(=O)c2sc(N)nc2-c2ccc([N+](=O)[O-])cc2)c(C)c1	0%	0	-1%	0%	0
Cc1cc(=O)oc2c3c(cc(OCC(=O)N[C@@H](C)C(=O)O)c12)OC(C)(C)CC3	1%	-4	-17%	12%	-1
O=C(NCc1ccc2[nH]c3c(c2c1)CCCC3)c1ccc(S(=O)(=O)N2CCCCC2)cc1	1%	-9	?	10µM*	-2
Cc1ccc(OCCCCn2ccnc2)c([N+](=O)[O-])c1	-2%	36	?	?	21*
COc1ccc(S(=O)(=O)N2CCOC2CNC(=O)C(=O)NCc2ccccc2Cl)cc1 (configuration not stated)	0%	2	-29%	?	-3
O=C1C(=O)N(CCN2CCOCC2)C(c2ccccn2)/C1=C(/O)c1ccc(F)cc1 (configuration not stated)	7%	15	?	?	10
O=C(Cc1ccc(Cl)cc1)Nc1ccccc1C(=O)N1CCCCC1	0%	5	-3%	331%	4
COc1cccc(OCc2cc(C(=O)N3CCN(C4CCCC4)CC3)no2)c1	2%	33	16%	?	2
COCCN(C(=O)COC(=O)c1c(NC(C)=O)sc(C)c1C)c1c(N)n(Cc2ccccc2)c(=O)[nH]c1=O	.	.	?	10µM*	.
Cc1cccc(NC(NC(=O)Cc2ccccc2)C(Cl)(Cl)Cl)c1 (configuration not stated)	-5%	-9	?	?	-3
COC(=O)c1ccc2[nH]ccc2c1	0%	14	-17%	?	1
COc1ccc(OCC(O)CN2CCN(Cc3ccc4c(c3)OCO4)CC2)cc1 (configuration not stated)	0%	-8	1%	-13%	-1
OCCOCCOCCO	.	.	-6%	-10%	.
FC(F)(F)COc1cc(-c2nnc(SCc3ccccc3)n2Cc2ccco2)cc(OCC(F)(F)F)n1	5%	15	6.6µM*	12µM*	2
COc1ccccc1N1CCN(C(=O)c2coc(=O)c(Br)c2)CC1	2%	81*	?	-30%	40*
COc1ccc(N2C(=O)/C(=C/N(C)C)NC2=S)cc1	?	-3	3%	-2%	1
COc1ccc(CN2C(=O)c3cccc4cccc2c34)cc1F	0%	-3	23%	0%	6
O=C(O)c1ccc(S(=O)(=O)N[C@H](Cc2ccccc2)C(=O)O)cc1	.	-5	.	.	-7
SMILES	LmPK inhibitor	Shiga inhibitor	Pf growth 48h	Pf growth 96h	Cycloheximide cs
O=C(c1ccc2ccccc2c1)N1CCOCC1	.	.	-14%	18%	.
COC(=O)c1cc(C)sc1NC(=O)CCCC(=O)O	-4%	-6	-2%	9.3µM*	-2
O=C(COC(=O)/C=C/c1ccc([N+](=O)[O-])cc1)Nc1ccc2[nH]c(=O)[nH]c2c1	.	.	10%	32%	.
CCCCn1c(N)c(N(CC(C)C)C(=O)c2ccc(-c3ccc([N+](=O)[O-])cc3)o2)c(=O)[nH]c1=O	.	.	0%	?	.
O=C(Nc1nnc(CCN2CCCCC2)s1)C1CCCCC1	0%	-2	7%	13µM*	-3
COc1cccc(CN(C(=O)c2ccc([N+](=O)[O-])cc2)C2CCS(=O)(=O)C2)c1 (configuration not stated)	-1%	-4	9%	0%	-3
Cc1cc(OCC(=O)NCC2CCC(C(=O)O)CC2)c2c(C)c(C)c(=O)oc2c1 (configuration not stated)	7%	-6	0%	?	-2
CCOC(=O)c1sc(=S)n(-c2ccccc2OC)c1N	-5%	-8	-14%	6.6µM*	1
c1ccc(Cn2nnc3c(N4CCc5ccccc5C4)ncnc32)cc1	4%	-8	?	47%	1
O=[N+]([O-])c1ccccc1/C=N/NC1=NS(=O)(=O)c2ccccc21	0%	30	?	38%	-2
Cc1ccc2oc(Nc3nc(C)cc(C)n3)nc2c1	-3%	31	50%	44%	11*
COc1ccccc1N1C(=O)C2C(c3ccc(F)cc3)NN(C(=O)c3ccc(C)cc3)C2C1=O (configuration not stated)	1%	7	-9%	-16%	12
O=C(Nc1cccc(Cl)c1N1CCCCC1)c1ccc2c(c1)OCCO2	2%	-14	?	1%	-3
Cc1ccsc1C1Nc2ccc3ncccc3c2C2=C1C(=O)CCC2 (configuration not stated)	7%	15	10µM*	4.7µM*	-1
COc1ccc(/C=C2\SC(=NCc3ccccc3)NC2=O)cc1	7%	5	?	?	9
COc1cc2c(C(=O)NCCCN3CCN(c4cccc(Cl)c4)CC3)cn(C)c(=O)c2cc1OC	-1%	-16	?	?	-2
O=C(NC1CCN(Cc2ccc(Cl)cc2)CC1)c1cn(-c2ccccc2)nc1-c1cccnc1	.	.	1.9µM*	?	.
Cc1cc(=O)oc2cc(OCCc3ccccc3)ccc12	-1%	83*	106%	153%	42*
CCCCc1nc(NCCNC(=O)c2ccco2)c(C#N)c2c1CSC(C)(C)C2	3%	26	8.3µM*	.	8
COc1cccc(N=c2oc3cc(O)ccc3cc2C(=O)NCC2CCCO2)c1 (configuration not stated)	-9%	65	?	?	13*
Cc1ccc(C(=O)Oc2ccc(/C=C3\C(=N)N4N=C(N5CCOCC5)SC4=NC3=O)cc2)cc1	4%	59*	39%	?	26*
CCc1ccc(NC(=O)CSc2nc(NS(=O)(=O)c3ccccc3)cc(=O)[nH]2)cc1	0%	-13	?	4.1µM*	-1
O=C(CSc1n[nH]c(-c2ccc(S(=O)(=O)N3CCCCC3)cc2)n1)Nc1nccs1	2%	-14	?	-7%	5
Cc1ccccc1-n1c(SCC(=O)Nc2c(C)cccc2C)nc(O)cc1=O	10%	-8	?	-28%	10
COc1ccc(C(CNC(=O)CCNS(=O)(=O)c2ccc(Br)cc2)N2CCCC2)cc1 (configuration not stated)	.	.	4.1µM*	2.1µM*	.
CCOc1ccc(OCCCC(=O)ON=C(N)c2ccccc2Cl)cc1	.	.	?	8%	.
Cn1ncc2c(Nc3ccc4ccccc4c3)ncnc21	-3%	81*	136%	?	33*
